In PubChem BioAssay AID1986 (Sanford-Burnham Center for Chemical Genomics, 2009):
Values joined by “and” are separate entries in the source; they are usually repeats but may differ in a detail not shown here. Identical values can stand only once. The campaign covered roughly 290,000 compounds. About 890 (0.31%) were called active. No stated cut-off is given here; in the data, active means inhibition mostly above about 52% (no sharp cut-off); inactive means mostly below about 76%. The full list was thinned out, with actives kept by preference.

Experiment: cell-free HIV fusion peptide-binding blockers – biochemical, uHTS, fluorescence dequenching, primary screen (AID 1986)
Conditions: 30 min, stronger effect = higher value
[1] = measured here: repeat confirmation average inhibition, at 18.6 µM

| SMILES | inhibition (at 20 µM) | inhibition [1] [%] |
| --- | --- | --- |
| O=C(O)C(Cc1ccccc1)N1C(=O)/C(=C/C=C/c2ccco2)SC1=S (stereo not drawn) | 69.2% (active) |  |
| Cc1cc2ccccn2c1C(=O)c1ccc(NN)c([N+](=O)[O-])c1 | -4.5% (inactive) |  |
| O=C(O)c1ccccc1NS(=O)(=O)c1cccc(C(F)(F)F)c1 | 7.8% (inactive) |  |
| CCOC(=O)c1ccc(N2C(=O)c3n[nH]c(-c4ccco4)c3C2c2cccc([N+](=O)[O-])c2)cc1 (stereo not drawn) | 14.6% (inactive) |  |
| CC(C)OCCCNC(=O)NC12CC3CC(CC(C3)C1)C2 | 1.1% (inactive) |  |
| O=C(O)C(Cc1ccccc1)N1C(=O)/C(=C/c2cccc3ccccc23)SC1=S (stereo not drawn) | 52.6% (active) |  |
| Cc1c(N=C2N=C(NC(=O)NC(C)(C)C)c3ccccc32)c(=O)n(-c2ccccc2)n1C | -0.2% (inactive) |  |
| O=C(O)CCCCC1SCC2NC(=O)NC21 (stereo not drawn) | 0.9% (inactive) and -0.7% (inactive) |  |
| CCOc1ccc(/C=c2\sc3nc(-c4ccco4)nn3c2=O)cc1OCC | 21.5% (inactive) |  |
| CCCc1nc(SC)[nH]c(=O)c1C | -0.9% (inactive) |  |
| Cn1cc(CN2CCN(CC(C)(C)C)C(CCO)C2)c2ccccc21 (stereo not drawn) | 2.5% (inactive) |  |
| CCC1=NN2C(=N)/C(=C\c3cccn3-c3c(C)cccc3C)C(=O)N=C2S1 | 25.7% (inactive) |  |
| CN1CC=C2C(C#N)=C(N)C(C#N)(C#N)C(CCc3ccccc3)C2C1 (stereo not drawn) | 64.6% (inactive) | 14.6 |
| C/C(CC(=O)Nc1ccc(Cl)c(C(F)(F)F)c1)=N\NC(=O)c1cc2ccccc2cc1O | 67.3% (active) |  |
| COc1ccc2c(c1)CC/C(=C/c1ccco1)C2=O | 44.1% (inactive) |  |
| COc1ccccc1N=C1NC(=O)/C(=C/c2ccc(N(C)C)cc2)S1 | 52.4% (active) |  |
| COC(=O)c1cnn(-c2ccc(F)cc2F)c1/C=N/NC(N)=S | -1.1% (inactive) |  |
| Cc1csc(N/N=C/c2ccc(O)c([N+](=O)[O-])c2)n1 | 0% (inactive) |  |
| COc1ccc(NC(=O)c2ccccc2NS(=O)(=O)c2ccc(C)cc2)c([N+](=O)[O-])c1 | 1.8% (inactive) |  |
| COc1ccc(/C=C2/SC(=S)N(Cc3ccccc3)C2=O)cc1O | -3.1% (inactive) |  |
| Cc1[nH]n(-c2ncc(-c3ccccc3)s2)c(=O)c1C(c1ccc(Cl)cc1)C(C#N)C#N (stereo not drawn) | 70.8% (active) |  |
| COc1cccc(NC(=O)N2CCC(NC(=O)C(Cc3ccccc3F)NC(C)=O)CC2)c1 (stereo not drawn) | -0.5% (inactive) |  |
| CCCCNC(=O)CC1N=C2c3ccccc3N=C(SCC(=O)Nc3ccccc3OC)N2C1=O (stereo not drawn) | 1.1% (inactive) |  |

| SMILES | inhibition (at 20 µM) | inhibition [1] [%] |
| --- | --- | --- |
| COc1ccc2nc(N/C(N)=N/C(=S)Nc3cccc(C)c3)nc(C)c2c1 | 1.7% (inactive) |  |
| N#Cc1cc(C(=O)c2cc(F)ccc2O)cn(-c2nccs2)c1=O | 151% (inactive) |  |
| Cc1ccc(/C=N/NC(=O)c2ccccc2OCc2cccc(Br)c2)o1 | -2.8% (inactive) |  |
| CCS(=O)(=O)C1=NSC2=NC(=O)/C(=C\c3ccc(OC(=O)c4ccco4)c(OC)c3)C(=N)N21 | 20.4% (inactive) |  |
| COc1ccccc1-c1c(C(F)(F)F)oc2cc(OCC(=O)Nc3ccccc3C(F)(F)F)ccc2c1=O | 3.1% (inactive) |  |
| O=C(CSc1nnc(SCc2ccccc2)s1)N/N=C/C=C\c1ccco1 | 51.3% (active) |  |
| COc1ccnc(CN(C)C(=O)C2CCC(=O)N(Cc3cccc(C(F)(F)F)c3)C2)c1 (stereo not drawn) | 4.4% (inactive) |  |
| Nc1c(-c2cccc(Cl)c2)cnn1-c1ccccc1 | -1.8% (inactive) |  |
| CN(C)N1C(N)=C(C#N)C(c2cccs2)C2=C1CC(C)(C)CC2=O (stereo not drawn) | -0.7% (inactive) |  |
| O=C1c2ccccc2C(=O)N1c1ccc(Cl)cc1 | -5.5% (inactive) |  |
| CC(=O)N(CCC(c1ccco1)C(C)C)Cc1ccc(Cl)cc1 (stereo not drawn) | -0.3% (inactive) |  |
| COc1cccc(/C=N/n2c(C3CCCCC3)n[nH]c2=S)c1 | 0.5% (inactive) |  |
| O=C(O)Cc1cc(I)c(Oc2ccc(O)c(I)c2)c(I)c1 | 68.9% (inactive) | 33.9 |
| CC(C(=O)Nc1ccc(C(=O)O)c(O)c1)N1C(=O)/C(=C\c2ccco2)SC1=S (stereo not drawn) | 78.3% (active) |  |
| O=C(NCCCCc1ccccc1)c1cccc([N+](=O)[O-])c1 | 0.7% (inactive) |  |
| Cc1ccc(C(=O)/C=C/c2ccc(-c3ccccc3[N+](=O)[O-])o2)cc1 | 35.4% (inactive) |  |
| COc1ccccc1/C=C/C=N/n1c(-c2ccncc2)n[nH]c1=S | 1.2% (inactive) |  |
| CCCCOc1ccc(-c2cc(C(F)(F)F)c(C#N)c(SCC(=O)O)n2)cc1 | 79.3% (active) |  |
| COc1cc(/C=C2/SC(=O)N(Cc3ccccc3)C2=O)ccc1OCc1ccncc1 | -4.2% (inactive) |  |
| O=C1CCC(C(=O)Nc2cc(C(F)(F)F)ccc2-n2cncn2)=NN1 | -0.2% (inactive) |  |
| CN(/C=C/C(=C\C=[N+](C)c1ccccc1)OCCCS(=O)(=O)[O-])c1ccccc1 | 24.5% (inactive) |  |
| CN(C)c1ccc(/C=C2\N=C(C(C)(C)C)OC2=O)cc1 | 28.5% (inactive) |  |
| O=C(N/N=C/c1sc2ccccc2c1O)c1cccc2ccccc12 | 34.1% (inactive) |  |
